Calls of active or inactive are those of the source. Rule for the calls: active = hit-call score of the fitted dose curve at least 0.9, where 1 is the maximum; inactive = score below 0.9.
The compounds below were run against Hepatocyte nuclear factor 3-beta (Homo sapiens) (UniProt Q9Y261) (assay: ATG_FoxA2_CIS: Attagene CIS-FACTORIAL HepG2 Assay for human Forkhead box A2 (FOXA2) (AID 2282942)). Details: HepG2 cis-reporter transcription factor activity, 24 h; actives raise or lower the signal.
Protocol: ATG_CIS is a cell-based, multiplexed-readout assay that uses HepG2, a human liver cell line, with measurements taken at 24 hours after chemical dosing in a 24-well plate.ATG_FoxA2_CIS is one of 52 assay component(s) measured or calculated from the ATG_CIS assay. It is designed to make measurements of mRNA induction, a form of inducible reporter, as detected with fluorescence intensity signals by Reverse transcription polymerase chain reaction (RT-PCR) and Capillary electrophoresis technology.Data from the assay component ATG_FoxA2_CIS was analyzed into 1 assay endpoint. This assay endpoint, ATG_FoxA2_CIS, was analyzed with bidirectional fitting relative to DMSO as the negative control and baseline of activity. Using a type of inducible reporter, measures of mRNA for gain or loss-of-signal activity can be used to understand the reporter gene at the transcription factor-level as they relate to the gene FOXA2. Furthermore, this assay endpoint can be referred to as a primary readout, because this assay has produced multiple assay endpoints where this one serves a reporter gene function. To generalize the intended target to other relatable targets, this assay endpoint is annotated to the dna binding intended target family, where the subfamily is forkhead box protein.
Human liver HepG2 cells are transiently transfected with multiple reporter transcription units (MRTUs) in 6-well plates using FuGene 6 reagent (Roche; 3 ml FuGene/1 mg DNA). The MRTU constructs are regulated by a cis-regulating element (promoter). […] A major difference between the CIS and TRANS system is that in CIS activities of endogenous TFs are measured, whereas the TRANS assay evaluates changes in activities of exogenous, chimeric NR-Gal4 proteins. […] At the end of 24 hour incubation, total RNA was isolated using TriZol reagent (Invitrogen). The isolated RNA is then reverse-transcribed using oligo(dT) primer and Mo-MLV reverse transcriptase (Invitrogen) with DNAse I (Ambion) treatment for 30 min. The one-tenth of the produced cDNA was amplified by PCR using Taq DNA polymerase (Invitrogen) and two reporter sequence-specific primers. The PCR products were fluorescently labeled by primer extension with 6-arboxyfluorescein (6-FAM) 5'-labeled reporter sequence-specific primer (2 min at 95 C, 20 s at 68 C and 10 min at 72 C) and these products were digested with 5U of HpaI (New England Biolabs) for 2h at 37 C. The fragments were purified using Qiaquick PCR columns (Qiagen), analyzed on an ABI 3130xL genetic analyzer (Applied Biosystems) with peak positions identified by using a set of X-rhodamine (ROX)-labeled MapMarker1000 molecular weight standards (BioVentures). The raw capillary electrophoresis data was processed using Attagraph software (Attagene).

Chain of Hepatocyte nuclear factor 3-beta (Homo sapiens) (Q9Y261 whole entry, looked up): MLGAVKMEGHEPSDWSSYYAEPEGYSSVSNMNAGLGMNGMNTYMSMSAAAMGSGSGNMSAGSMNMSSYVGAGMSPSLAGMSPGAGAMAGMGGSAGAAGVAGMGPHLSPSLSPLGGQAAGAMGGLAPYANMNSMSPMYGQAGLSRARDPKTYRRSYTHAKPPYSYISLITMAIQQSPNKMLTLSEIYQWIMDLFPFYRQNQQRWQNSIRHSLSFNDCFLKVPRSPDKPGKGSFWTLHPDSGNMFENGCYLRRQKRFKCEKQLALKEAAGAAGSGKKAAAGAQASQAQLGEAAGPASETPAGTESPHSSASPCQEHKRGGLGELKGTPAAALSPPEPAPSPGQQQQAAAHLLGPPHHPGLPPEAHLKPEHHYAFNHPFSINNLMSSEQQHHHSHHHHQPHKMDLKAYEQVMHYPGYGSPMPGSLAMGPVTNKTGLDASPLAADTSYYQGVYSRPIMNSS

Row | Compound | outcome
1 | COc1ccc2c(c1)c(CC(=O)O)c(C)n2C(=O)c1ccc(Cl)cc1 | inactive
2 | C1CCC(SSC2CCCCC2)CC1 | inactive
3 | Oc1ccc2c(c1)OC[C@@H](N1CCC(O)(c3ccc(F)cc3)CC1)[C@H]2O | inactive
4 | CCCCOC(=O)CCCCCCCCC(=O)OCCCC | inactive
5 | O=c1[nH]cc(F)c(=O)[nH]1 | inactive
6 | O=[N+]([O-])C(CO)(CO)CO | inactive
7 | CC(=O)OCCOCCOCCOC(C)=O | inactive
8 | CC(=O)OC/C=C(\C)CCC=C(C)C | inactive
9 | CCOC(=O)C(C)(C)Oc1ccc(Cl)cc1 | inactive
10 | Clc1cc(Cl)c(Cl)cc1Cl | inactive
11 | CN1CCCC1=O | inactive
12 | C[C@]12C=CC(=O)C=C1CC[C@@H]1[C@@H]2C(=O)C[C@@]2(C)[C@H]1CC[C@]2(O)C(=O)CO | inactive
13 | CCc1c(C(=O)NN2CCCCC2)nn(-c2ccc(Cl)cc2Cl)c1-c1ccc(Br)cc1 | inactive
14 | CC1(C)NC(=O)NC1=O | inactive
15 | COCCOCCOC | inactive
16 | CC(C)(C)c1cc(O)c(C(C)(C)C)cc1O | inactive
17 | COc1cccc2c1C(=O)c1c(O)c3c(c(O)c1C2=O)C[C@@](O)(C(=O)CO)C[C@@H]3O[C@H]1C[C@H](N)[C@H](O)[C@H](C)O1 | inactive
18 | CCCCCCCCCCCCCCCCCC(=O)O | inactive
19 | COc1cc(-c2nc(NC(=O)c3cc4cc(C)cc(C)c4n3CC(=O)O)sc2CCC2CCCCC2)c(OC)cc1Cl | inactive
20 | COc1cc(S(=O)(=O)O)c(C)cc1N=Nc1c(O)ccc2cc(S(=O)(=O)O)ccc12 | inactive

Row | Compound | outcome
21 | NS(=O)(=O)c1cc2c(cc1Cl)NCNS2(=O)=O | inactive
22 | Cc1nc(C)nc(N2C[C@@H](C)N(c3ccnc([C@@H](C)O)n3)[C@@H](C)C2)n1 | inactive
23 | CC(CO)OC(C)CO (stereo not given) (tested in a mixture with another compound) | inactive
24 | FC(F)(F)C(F)(F)C(F)(F)C(F)(F)C(F)(F)C(F)(F)CCI | inactive
25 | Cc1ccc(Cl)cc1 | inactive
26 | O=C(O)CCCCC(=O)O | inactive
27 | CC(=O)C(C)=CC1C(C)=CCCC1(C)C (stereo not given) | inactive
28 | Cc1ccc(C)c(C)c1 | inactive
29 | Nc1ccccc1N | inactive
30 | CCCCC(CC)COC(=O)CC(C(=O)OCC(CC)CCCC)S(=O)(=O)O (stereo not given) | inactive
31 | COCCOC[C@H](CC1(C(=O)NC2CCC(C(=O)O)CC2)CCCC1)C(=O)Oc1ccc2c(c1)CCC2 (stereo not given in full) | inactive
32 | CC1=C(/C=C/C(C)=C/C=C/C(C)=C/CO)C(C)(C)CCC1 | inactive
33 | Cc1ccc2ncccc2c1 | inactive
34 | CC=Cc1ccc(O)c(OC)c1 | inactive
35 | C=CCc1ccc(O)c(OC)c1 | inactive
36 | Cc1c(C(=O)O)c(O)cc2c1C(=O)c1c(O)c([C@@H]3O[C@H](CO)[C@@H](O)[C@H](O)[C@H]3O)c(O)c(O)c1C2=O | inactive
37 | CC1(C)CC(N=C=O)CC(C)(CN=C=O)C1 (stereo not given) | inactive
38 | CN1CCN(Cc2cc(-c3ccc4[nH]c(=O)oc4c3)co2)[C@@H](c2ccc(F)cc2)C1 | inactive
39 | COc1cc(/C=C/C(=O)CC(=O)/C=C/c2ccc(O)c(OC)c2)ccc1O | inactive
40 | Cc1cc(=O)[nH]c(=S)[nH]1 | inactive
